# Screening results as filed in PubChem.
# MITF inh: blocks human microphthalmia-associated transcription factor; inhibition, % at 2.6 µM; AID 1259374; actives 0.91% (n = 650,000); O75030; AlphaScreen MITF homodimerization, bead proximity signal; in the data active means inhibition above about 50%;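 further: 0% = vehicle wells with protein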
# Target sequence (O75030 whole entry, looked up): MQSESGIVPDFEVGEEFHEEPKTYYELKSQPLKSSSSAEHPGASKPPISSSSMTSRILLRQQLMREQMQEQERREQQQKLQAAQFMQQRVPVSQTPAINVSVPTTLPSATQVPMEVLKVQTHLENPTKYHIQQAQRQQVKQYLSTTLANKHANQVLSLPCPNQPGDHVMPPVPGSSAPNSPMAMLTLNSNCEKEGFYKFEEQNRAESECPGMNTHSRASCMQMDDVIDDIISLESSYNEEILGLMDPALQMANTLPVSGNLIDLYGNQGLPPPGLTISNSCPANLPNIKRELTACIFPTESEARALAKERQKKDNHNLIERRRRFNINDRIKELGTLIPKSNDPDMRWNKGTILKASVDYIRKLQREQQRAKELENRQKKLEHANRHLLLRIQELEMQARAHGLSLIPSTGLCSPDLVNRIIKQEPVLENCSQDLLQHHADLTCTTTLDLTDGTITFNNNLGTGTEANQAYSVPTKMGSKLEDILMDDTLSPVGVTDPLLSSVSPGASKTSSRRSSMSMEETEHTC
# TEAD-YAP block: TEAD-YAP interaction inhibition; HEK-TIYL cells, TEAD-Gal4/YAP UAS-luciferase luminescence; inhibition, % at 9.12 µM; actives 1.4% (n = 640,000); AID 1259422; in the data active means inhibition above about 32%;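 further: 0% = median of test compound wells and 100% = reference inhibitor wells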
# GPR151 ag: activators of human GPR151; AID 1508602; actives 1% (n = 650,000); PathHunter beta-arrestin GPR151 cells, luminescence; activation, % at 11.2 µM; in the data active means activation above about 4.9%;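 further: 0% = median of compound wells and 100% = cells with positive control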
# FBW7 activator: activators of human E3 ligase FBW7; AID 1259310; Q969H0; normalized activity (activation), % at 26.1 µM; AlphaScreen FBW7–phospho-cyclin E peptide binding, activator screen; actives 0.13% (n = 650,000); in the data active means normalized activity above about 1.9%;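 further: purified mutant Fbw7 with reduced substrate affinity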
# * marks the source's active call; other numbers are inactive results. Compounds with a hit are over-represented: about 3.5% of the library has one in this group of screens.
SMILES,MITF inh,TEAD-YAP block,GPR151 ag,FBW7 activator
CCOc1ccc(NC(=S)N/N=C(\C)c2ccc3c(c2)OCCO3)cc1,3,-9,4,0
CCCOC(=O)c1cccc(NC(=O)COc2ccccc2OC)c1,-7,-6,1,0
COCCCNC(=O)c1ccc2c(c1)ncn2-c1cc(Cl)ccc1OC,1,-7,-2,0
OCCCNc1cc(-c2ccccn2)nc(-c2ccccc2)n1,17,22,3,0
COc1ccc(-c2ccc3c(N)c(C(=O)NCc4ccco4)sc3n2)cc1,-3,33*,-1,0
COc1ccc(OCC(=O)Nc2ccc(-c3nc4cc(C(C)C)ccc4o3)cc2)cc1,4,48*,-1,0
CN(C)c1ccc(/C=N/NC(=O)c2[nH]ncc2Br)cc1,-2,32*,-8,0
Cc1cc(C)c(C(=O)/C=C/c2ccccn2)c(=O)[nH]1,12,77*,-2,0
COc1cccc(-c2ncnn2-c2ccc(C)c(Cl)c2)c1OC,8,-5,-1,0
CCOc1ccc2nc(NC3=NC(C)(C)CC(C)=N3)nc(C)c2c1,-1,28,-1,0
COCC(=O)N/N=C(\C)CC(=O)NCc1ccc(OC)cc1,10,-14,-1,2.1*
Cc1ccc2nc(-c3ccc(C)c(N)c3)oc2c1,11,55*,-8,1
CC(C)N(C(=O)CSc1nnnn1-c1ccccc1)C(C)C,-7,7,2,0
COc1cccc(/C=C2\NC(=O)N(CC(=O)Nc3cccc(C)c3)C2=O)c1OC(C)C,4,-10,1,0
CN1C(=O)C(O)(CC(=O)c2ccc3ccccc3c2)c2ccccc21 (stereo unspecified),5,-2,0,0
COCCNc1ccc2ncc(-c3ccc4c(c3)OCO4)n2n1,4,39*,2,0
CC(C)n1cnc2c(NCc3nc4ccccc4[nH]3)nc(Nc3ccc4ncccc4c3)nc21,13,40*,-1,0
CCCCC(=O)OCCN1C(=O)c2cccc3c(N4CCOCC4)ccc(c23)C1=O,-31,-23,1,3.4*
COc1ccc(Cl)cc1N1C(=O)C2C(c3ccc(Br)cc3)OC3(C(=O)c4ccccc4C3=O)C2C1=O (stereo unspecified),14,10,-1,2
CC1CN(Cc2ccccc2[N+](=O)[O-])CC(C)O1 (stereo unspecified),40,-1,-1,0
Cc1ccc(C(=O)COC(=O)c2ccccc2[N+](=O)[O-])cc1,-11,90*,-6,1
O=c1/c(=C\c2ccc(O)cc2)sc2nc3ccccc3n12,19,73*,-10,2.0*
COc1ccc(C2C=C(c3cccc(Br)c3)Nc3nnnn32)cc1OC (stereo unspecified),0,3,1,0
CCC(C(=O)O)N1C(=O)/C(=C\c2ccc(C)o2)SC1=S (stereo unspecified),62*,0,-1,0
COc1ccc(CCNc2nc(SCC(=O)N3CCN(c4ccccc4)CC3)nc3ccccc23)cc1OC,10,36*,1,1
SMILES,MITF inh,TEAD-YAP block,GPR151 ag,FBW7 activator
CCCCNC(=O)c1ccc(OC2CCN(Cc3ccccn3)CC2)cc1,12,-8,4,0
COc1cc(C2CC(=O)NC3=C2C(=O)CC(c2ccc(OC)c(OC)c2)C3)ccc1O (stereo unspecified),17,10,-1,1
Cc1ccc(C(=O)Nc2ccc(NC(=O)C(F)(F)F)cc2)cc1,14,56*,-1,0
COc1cccc(/C=N/Nc2cccc3cccnc23)c1,15,44*,-4,0
CN1CCN(c2ccc(-c3nc(NCc4cccnc4)c4ncn(-c5ccsc5)c4n3)cc2)CC1,32,36*,-3,0
Nc1c(C(=O)Nc2ccc(Cl)cn2)sc2nc3c(cc12)CCC3,12,94*,4,0
O=C(NCCOc1ccccc1F)c1ccc2ccccc2n1,-5,58*,-3,0
Cn1ncc(Cl)c1C(=O)Nc1ccc(Cl)c(Cl)c1,-5,-24,0,0
CCNC(=O)/C(C#N)=C/c1c(Oc2ccccc2C)nc2ccccn2c1=O,5,34*,-6,0
Brc1ccc(-c2nnc3sc(CN4CCOCC4)cn23)cc1,13,2,0,0
CCOC(=O)C1CCN(c2cc(NCC(=O)O)c3c4c(onc24)-c2ccccc2C3=O)CC1,70*,2,-2,-1
c1cnc2c(CN3CCc4nncn4CC3)cccc2c1,-12,10,-1,0
CCOC(=O)c1c(NC(=O)CSc2nnc(CNC(=O)COc3ccccc3)n2-c2cccc(C)c2C)sc2c1CCC2,3,7,2,0
CCC(=O)NC(c1cccs1)c1cc(Cl)c2cccnc2c1O (stereo unspecified),19,23,0,-1
O=C(COc1ccc(Br)cc1)Nc1nccs1,-7,35*,-2,0
CCOC(=O)c1c(-c2ccc(Br)cc2)csc1NC(=O)C1CC1,-8,17,2,0
Nc1ncnc(N/N=C/c2ccccc2)c1[N+](=O)[O-],9,6,1,0
O=C(c1ccc2ccccc2c1)C1CCCN(C(=O)CCc2cccnc2)C1 (stereo unspecified),2,4,0,0
COC(=O)c1ccc(NC(=O)c2ccc(OC)c([N+](=O)[O-])c2)cc1,21,-2,-3,3.7*
Cc1ccc(N2CCN(C(=O)CC(C)(C)CC3=NS(=O)(=O)c4ccccc4N3)CC2)c(C)c1,7,47*,0,0
O=C(N/N=C/c1ccc([N+](=O)[O-])o1)c1ccccc1,7,-5,1,0
CN(C)c1ccc(NC(=O)CSc2ncc(C#N)c(N)n2)cc1,13,15,0,0
COc1ccc(CNC(=O)c2cc(-c3ccc(O)cc3)on2)cc1,3,38*,0,0
O=C(NC1CC1)c1ccc(-c2nc(NCCc3ccc(O)cc3)c3ncn(-c4ccccc4)c3n2)cc1,-3,56*,-1,0
COc1ccc(OC)c(/C=N/N=C2\NC(=O)C(C)S2)c1 (stereo unspecified),8,-7,0,0
COc1ccc(COCC(O)CN2CCC(Cc3ccccc3)CC2)cc1OC (stereo unspecified),-3,4,0,0
c1cncc(CNc2nc(Nc3cnccn3)nc3c2ncn3-c2ccsc2)c1,24,59*,-1,0
c1cncc(-c2nc(NCCCn3ccnc3)cc(-c3ccncc3)n2)c1,13,13,-1,-1
O=C1CCCN1CCCNc1nc(NC2CCN(Cc3ccccc3)CC2)nc2c1ncn2-c1ccsc1,-5,36*,0,0
Nc1ccc(NC(=O)c2nc[nH]c2C(=O)O)cc1,86*,6,0,-2
